# Data reported in PubChem BioAssay (NCATS).
# Records with an inconclusive call do not appear. Entries that show only a call come without a potency. A number with no mark means an inactive call. The source made the active and inactive calls. The call rests on the fitted dose curve; in most records, active means well fitted cell-killing curve with a large enough effect; inconclusive means small, poorly fitted or top-dose-only effect, or effect the other way; inactive means no such curve, though single readings can be large or run the other way. Non-standard residues stand in square brackets, D forms with d. Residues, ends and D or L forms follow the SMILES beside them. Peptide text beside a SMILES is read from it. *: point of attachment. Sta = CC(C)C[C@H](N)[C@@H](O)CC(=O)O; Isovaleryl = CC(C)CC(=O)*
# How the values were obtained:
# [1] = Quantitative High-Throughput drug screen in 47 multiple myeloma cell lines against the NCATS MIPE library collection: LP1_DSMZ cell viability assay (AID 1918982); further: nearly all actives have a fitted effect of over 35% in size; further: potency means the concentration at half of the fitted maximal effect
# In short: (§1)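 Plated at 500 cells per well, myeloma lines received MIPE 4.0 compounds by pin tool. Following 48 h culture at 37 °C, CellTiter-Glo luminescence gave viability relative to DMSO and media-only controls.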
# [2] = Quantitative High-Throughput drug screen in 47 multiple myeloma cell lines against the NCATS MIPE library collection: KMS28PE_JCRB cell viability assay (AID 1918983); further: nearly all actives have a fitted effect of over 35% in size; further: potency means the concentration at half of the fitted maximal effect
# In short: as §1
# [3] = Quantitative High-Throughput drug screen in 47 multiple myeloma cell lines against the NCATS MIPE library collection: L363_DSMZ cell viability assay (AID 1918984); further: nearly all actives have a fitted effect of over 40% in size; further: potency means the concentration at half of the fitted maximal effect
# In short: as §1
# [4] = Quantitative High-Throughput drug screen in 47 multiple myeloma cell lines against the NCATS MIPE library collection: OCIMY7_PLB cell viability assay (AID 1918987); further: nearly all actives have a fitted effect of over 65% in size; further: potency means the concentration at half of the fitted maximal effect
# In short: as §1
# [5] = Quantitative High-Throughput drug screen in 47 multiple myeloma cell lines against the NCATS MIPE library collection: OCIMY5_PLB cell viability assay (AID 1918988); further: nearly all actives have a fitted effect of over 65% in size; further: potency means the concentration at half of the fitted maximal effect
# In short: as §1
# [6] = Quantitative High-Throughput drug screen in 47 multiple myeloma cell lines against the NCATS MIPE library collection: SKMM1_PLB cell viability assay (AID 1919863); conditions: SKMM1 myeloma viability, CellTiter-Glo ATP, 48 h; viability: hits give low values; further: series mostly up to about 46 µM; nearly all actives have a fitted effect of over 35% in size
# In short: as §1
# [7] = Quantitative High-Throughput drug screen in 47 multiple myeloma cell lines against the NCATS MIPE library collection: XG1_PLB cell viability assay (AID 1919866); further: nearly all actives have a fitted effect of over 35% in size; further: potency means the concentration at half of the fitted maximal effect
# In short: as §1
# [8] = Quantitative High-Throughput drug screen in 47 multiple myeloma cell lines against the NCATS MIPE library collection: UTMC2_PLB cell viability assay (AID 1919868); further: nearly all actives have a fitted effect of over 55% in size; further: potency means the concentration at half of the fitted maximal effect
# In short: as §1
# [9] = Quantitative High-Throughput drug screen in 47 multiple myeloma cell lines against the NCATS MIPE library collection: PE2_PLB cell viability assay (AID 1919869); further: nearly all actives have a fitted effect of over 35% in size; further: potency means the concentration at half of the fitted maximal effect
# In short: as §1
# [10] = Quantitative High-Throughput drug screen in 47 multiple myeloma cell lines against the NCATS MIPE library collection: PCM6_Riken cell viability assay (AID 1919870); further: nearly all actives have a fitted effect of over 30% in size; further: potency means the concentration at half of the fitted maximal effect
# In short: as §1
# [11] = Quantitative High-Throughput drug screen in 47 multiple myeloma cell lines against the NCATS MIPE library collection: OPM2_DSMZ cell viability assay (AID 1919872); further: nearly all actives have a fitted effect of over 30% in size; further: potency means the concentration at half of the fitted maximal effect
# In short: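 Myeloma cells (500 per well) were exposed to MIPE 4.0 compounds by pin transfer and incubated 48 hours at 37C, 5% CO2. Viability was read as ATP by CellTiter-Glo luminescence, normalised to DMSO (100%) and media-only (0%) wells.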
# [12] = Quantitative High-Throughput drug screen in 47 multiple myeloma cell lines against the NCATS MIPE library collection: KMS11_JCRBsus cell viability assay (AID 1919873); further: nearly all actives have a fitted effect of over 50% in size; further: potency means the concentration at half of the fitted maximal effect
# In short: as §1
# [13] = Quantitative High-Throughput drug screen in 47 multiple myeloma cell lines against the NCATS MIPE library collection: KMS28BM_JCRB cell viability assay (AID 1919874); further: nearly all actives have a fitted effect of over 35% in size; further: potency means the concentration at half of the fitted maximal effect
# In short: as §1
# [14] = Quantitative High-Throughput drug screen in 47 multiple myeloma cell lines against the NCATS MIPE library collection: KMS34_JCRB cell viability assay (AID 1918985); further: nearly all actives have a fitted effect of over 40% in size; further: potency means the concentration at half of the fitted maximal effect
# In short: as §1
# [15] = Quantitative High-Throughput drug screen in 47 multiple myeloma cell lines against the NCATS MIPE library collection: OPM1_PLB cell viability assay (AID 1918989); further: nearly all actives have a fitted effect of over 40% in size; further: potency means the concentration at half of the fitted maximal effect
# In short: as §1
# [16] = Quantitative High-Throughput drug screen in 47 multiple myeloma cell lines against the NCATS MIPE library collection: U266_ATCC cell viability assay (AID 1919864); further: nearly all actives have a fitted effect of over 35% in size; further: potency means the concentration at half of the fitted maximal effect
# In short: as §1
# [17] = Quantitative High-Throughput drug screen in 47 multiple myeloma cell lines against the NCATS MIPE library collection: XG6_PLB cell viability assay (AID 1919865); further: nearly all actives have a fitted effect of over 40% in size; further: potency means the concentration at half of the fitted maximal effect
# In short: as §1
# [18] = Quantitative High-Throughput drug screen in 47 multiple myeloma cell lines against the NCATS MIPE library collection: RPMI8226_ATCC cell viability assay (AID 1919871); further: nearly all actives have a fitted effect of over 30% in size; further: potency means the concentration at half of the fitted maximal effect
# In short: as §1
# [19] = Quantitative High-Throughput drug screen in 47 multiple myeloma cell lines against the NCATS MIPE library collection: VP6_DJ cell viability assay (AID 1919867); further: nearly all actives have a fitted effect of over 40% in size; further: potency means the concentration at half of the fitted maximal effect
# In short: as §1
Compound,Potency [1],Potency [2],Potency [3],Potency [4],Potency [5],viability [6],Potency [7],Potency [8],Potency [9],Potency [10],Potency [11],Potency [12],Potency [13],Potency [14],Potency [15],Potency [16],Potency [17],Potency [18],Potency [19]
O=C(OC1C[C@H]2CC[C@@H](C1)[N+]21CCCC1)C(O)(c1ccccc1)c1ccccc1 (stereo partly specified),inactive,inactive,inactive,inactive,inactive,138%,inactive,inactive,inactive,inactive,inactive,inactive,inactive,–,–,–,–,–,–
COC(=O)[C@H](Cc1ccccc1)NC(=O)[C@@H](N)CC(=O)O (H-Asp-Phe-OMe),inactive,inactive,–,inactive,inactive,–,inactive,–,inactive,inactive,inactive,–,–,inactive,inactive,inactive,14.8 µM (active),–,–
CCOC(=O)c1c(C)n(C)c2ccc(O)cc12,inactive,inactive,inactive,–,3.72 µM (active),–,6.62 µM (active),–,inactive,–,inactive,inactive,–,3.72 µM (active),inactive,–,–,inactive,–
Cc1cc(=O)oc2cc(O)ccc12,inactive,inactive,inactive,–,inactive,114%,inactive,–,inactive,–,inactive,inactive,inactive,–,inactive,inactive,inactive,inactive,–
CC(C)CC(=O)N[C@H](C(=O)N[C@H](C(=O)N[C@@H](CC(C)C)[C@@H](O)CC(=O)N[C@@H](C)C(=O)N[C@@H](CC(C)C)[C@@H](O)CC(=O)O)C(C)C)C(C)C (Isovaleryl-VV[Sta]A[Sta]-OH),inactive,inactive,inactive,inactive,–,–,16.6 µM (active),–,inactive,–,inactive,inactive,inactive,–,inactive,–,–,–,–
NC(=O)Cc1cccc(C(=O)c2ccccc2)c1N,inactive,inactive,inactive,–,4.69 µM (active),–,inactive,–,–,inactive,–,inactive,inactive,–,–,–,–,inactive,–
Clc1ccc2c(N3CCN(CCCN4CCN(c5ccnc6cc(Cl)ccc56)CC4)CC3)ccnc2c1,inactive,inactive,inactive,–,–,–,inactive,–,inactive,–,inactive,inactive,inactive,inactive,–,–,inactive,–,–
COc1c2occc2cc2ccc(=O)oc12,inactive,inactive,inactive,–,–,–,5.9 µM (active),–,inactive,inactive,inactive,–,–,inactive,–,inactive,inactive,–,–
C[Se]CCC(N)C(=O)O (stereo unspecified),inactive,inactive,inactive,–,–,–,inactive,–,inactive,–,inactive,inactive,–,–,inactive,inactive,–,inactive,–
O=C(O)c1cccnc1Nc1cccc(C(F)(F)F)c1,inactive,inactive,inactive,inactive,–,–,inactive,–,–,inactive,inactive,inactive,inactive,inactive,–,–,–,inactive,3.32 µM (active)
Cc1ccc(C(=O)c2cc(O)c(O)c([N+](=O)[O-])c2)cc1,inactive,inactive,16.6 µM (active),–,–,–,–,26.4 µM (active),23.5 µM (active),–,inactive,–,inactive,inactive,–,–,–,–,–
O=P(O)(O)C(O)(Cn1ccnc1)P(=O)(O)O,inactive,inactive,inactive,–,inactive,–,–,–,inactive,inactive,inactive,inactive,inactive,–,inactive,–,inactive,–,6.45 µM (active)
Oc1ccc(OCc2ccccc2)cc1,inactive,inactive,inactive,–,–,–,inactive,–,inactive,inactive,inactive,inactive,inactive,18.7 µM (active),inactive,inactive,–,–,inactive
CC(C)[N+]1(C)[C@@H]2CC[C@H]1CC(OC(=O)C(CO)c1ccccc1)C2 (stereo partly specified),inactive,inactive,14.8 µM (active),–,inactive,–,–,–,inactive,–,inactive,7.43 µM (active),8.33 µM (active),inactive,–,inactive,inactive,inactive,14.8 µM (active)
CCN(CC)C(=S)SSC(=S)N(CC)CC,0.0209 µM (active),0.0118 µM (active),inactive,0.001 µM (active),0.0059 µM (active),–,0.001 µM (active),0.0118 µM (active),–,0.001 µM (active),0.0418 µM (active),0.003 µM (active),0.0019 µM (active),0.0235 µM (active),0.001 µM (active),0.0059 µM (active),0.001 µM (active),0.0187 µM (active),0.001 µM (active)
CCCc1cc(=O)[nH]c(=S)[nH]1,inactive,inactive,–,inactive,inactive,–,inactive,–,inactive,inactive,inactive,inactive,–,inactive,inactive,–,–,–,inactive
NS(=O)(=O)c1cc(C(=O)O)c(NCc2ccco2)cc1Cl,inactive,inactive,inactive,–,–,–,inactive,–,inactive,inactive,inactive,–,–,inactive,–,–,inactive,inactive,–
